From PubChem BioAssay (Tox21) come the findings set out here.

Results filed as inconclusive are left out. A call without a number means that no potency is given here. A number with no mark means an inactive call. Calls of active or inactive are those of the source. Calls come from the whole dose curve; as a rule, active = well fitted activation curve with a large enough effect in the signal ratio in the repeat runs (not every such curve was filed as active); inconclusive = weak or mixed curves; inactive = flat fitted curve, though single readings scatter; the % refers to the signal ratio.

The assay in a line: qHTS assay to identify small molecule agonists of the hypoxia (HIF-1) signaling pathway (AID 1224846). The following applies: HRE-bla ME-180 cells, beta-lactamase ratio, 17 h; series mostly up to 76.8 µM; activation: at the top concentration. The source says: U.S. Tox21 Program National Center for Advancing Translational Sciences [NCATS] NIH Chemical Genomics Center [NCGC] U.S. Environmental Protection Agency [EPA] National Institutes of Environmental Health Sciences [NIEHS] National Toxicology Program [NTP] U.S. Food and Drug Administration [FDA] Tox21 Assay Overview: Hypoxia-inducible factor-1 (HIF-1) is the major hypoxia-regulated transcription factor that controls cellular responses to low oxygen concentration. HIF-1 is composed of two subunits: hypoxia responsive HIF-1-alpha and constitutively expressed HIF-1-beta, which is also known as aryl hydrocarbon receptor nuclear translocator. During hypoxic conditions, HIF-1-alpha heterodimerizes with HIF-1-beta and translocates into the nucleus where the HIF-1 complex binds to the hypoxia-response element (HRE) and activates expression of target genes such as VEGF (vascular endothelial growth factor). The HIF-1 pathway is essential to normal growth and development, and is involved in the pathophysiology of cancer, inflammation, and ischemia. Using a beta-lactamase reporter-gene under control of the hypoxia response element, a cell-based assay [CellSensor(TM) HRE-bla ME-180 from Life Technologies, Carlsbad, CA] was used to measure hypoxia-induced signaling. Tox21 10K library compounds were measured for their ability to induce the reporter gene activity.
Tox21 Assay Protocol Summary: HRE-bla ME-180 cells were dispensed at 2,000 cells per well in 6 uL of assay medium containing 0.5% dialyzed FBS into black wall/clear-bottom 1536-well plates using a Multidrop Combi (Thermo Scientific, Waltham, MA) dispenser. After the assay plates were incubated at 37C and 5% CO2 for 5 hrs, 23 nL of compounds dissolved in DMSO, positive controls or DMSO only was transferred to each well of the assay plate using a Pintool station (Kalypsys, San Diego, CA). The assay plates were incubated at 37C and 5% CO2 for 17 hrs. One uL of LiveBLAzerTM B/G FRET substrate (CCF4-AM) (Life Technologies) was added to each well using a Flying Reagent Dispenser (Aurora Discovery, San Diego, CA).
`O=CCCCC=O`: the “activation” value is 1.15%. Take `Cc1ccc2c(n1)Oc1ccc(C(C)C(=O)OCC(=O)N(C)C)cc1C2` (stereo not given): the Potency result was “inactive”.

Regarding `COC(=O)Nc1nc2ccc(S(=O)c3ccccc3)cc2[nH]1` (stereo not given), the Potency entry was “inactive”.

On to `CCCCNS(=O)(=O)c1ccccc1`, for which the Potency entry was “inactive”.

On to `COc1c(Cl)c(Cl)c(Cl)c(Cl)c1Cl`, for which the Potency result was “inactive”.

Turning to `CCC(C)c1ccccc1O` (stereo not given), the Potency result was “inactive”. Take `CCCCC(CC)COCC1CO1` (stereo not given): the Potency entry was “inactive”. For `O=C(Nc1ccc(Cl)cc1)Nc1ccc(Cl)c(Cl)c1`, the “activation” value is 4.2%. `O=P(O)(O)O`: the Potency result is “inactive”. Take `CC(=O)c1ccccn1`: the Potency entry is “inactive”. As to `CCC(C)OC(=O)c1ccc(O)cc1` (stereo not given), the Potency entry is “inactive”. Still for that read-out and setting: the entry for `CC(=O)C1(C)CC2=C(CCCC2(C)C)CC1C` (stereo not given) is “inactive”; for `O=c1oc(=O)c2cc3c(=O)oc(=O)c3cc12` it is “inactive”.

For the molecule `CCCCOCCOCCO`, the Potency entry was “inactive”. In the case of `CCCCC(CC)COC(=O)c1ccc(N(C)C)cc1` (stereo not given), the Potency result was “inactive”. As for `Cc1c(C(N)=O)cc([N+](=O)[O-])cc1[N+](=O)[O-]`, the Potency entry was “inactive”.

`COC(=O)CCC(=O)OC`: the Potency result was “inactive”. On to `O=C(OCc1ccccc1)c1ccccc1O`, for which the Potency entry is “inactive”.

In the case of `O=Cc1ccccc1O`, the Potency result is “inactive”. With `CC(C)OC=O`, the “activation” value was 0.4%. For `C#C[C@]1(O)CC[C@H]2[C@@H]3CCc4cc(OC)ccc4[C@H]3CC[C@@]21C`, the Potency result is “inactive”. On to `C=CC(C)(CCC=C(C)C)OC(C)=O` (stereo not given), for which the Potency entry is “inactive”. On the same count and under the same terms, the entry for `CCC(C)(O)CCCC(C)C` (stereo not given) is “inactive”. In the case of `Cc1ccc(C(=O)c2cc(O)c(O)c([N+](=O)[O-])c2)cc1`, the “activation” value was 4.83%.

Take `OCCO`: the Potency entry is “inactive”.

Turning to `CCC(C)CO` (stereo not given), the Potency entry is “inactive”. On the same count and under the same terms, the entry for `OC(CCl)CCl` is “inactive”; for `O=CCc1ccccc1` it is “inactive”; for `CC1=CC2C3CC(C=C3C)C2C1` (stereo not given) it is “inactive”. As for `O=C(COc1ccc(Cl)cc1)N1CCN(Cc2ccc3c(c2)OCO3)CC1`, the “activation” value is 3.75%. On to `c1ccc2cc(Nc3ccc(Nc4ccc5ccccc5c4)cc3)ccc2c1`, for which the Potency result was “inactive”. On the same count and under the same terms, the entry for `CC(C)CC(C)(O)C#CC(C)(O)CC(C)C` (stereo not given) is “inactive”; for `CCOC(=O)C(C#N)=C(c1ccccc1)c1ccccc1` it is “inactive”; for `CCCCCCCCCCCO` it is “inactive”. The same measure, in the same setting: to `Nc1ccc(Nc2ccccc2)cc1` belongs “inactive”.

On to `Cc1cccc([N+](=O)[O-])c1C`, for which the Potency result is “inactive”.

Regarding `COc1cc([C@@H]2c3cc4c(cc3[C@H](O)[C@H]3COC(=O)[C@H]23)OCO4)cc(OC)c1OC`, the Potency entry is “inactive”. The same measure, in the same setting: to `Nc1ccc(Cl)cc1Cl` belongs “inactive”. `O=C1OC2(c3cc(Br)c(O)c(Br)c3Oc3c2cc(Br)c(O)c3Br)c2c(Cl)c(Cl)c(Cl)c(Cl)c21`: the “activation” value was 0.507% [at 35.5 µM]. Regarding `NC=O`, the Potency entry was “inactive”.
